In PubChem BioAssay AID431 (Sanford-Burnham Center for Chemical Genomics, 2006) one finds cytotoxicity data, which are given here for 98 compounds.

Each structure is given as a SMILES string. In all, about 63,000 compounds went through this assay and about 1,100 (1.7%) were called active. Many of the other results were omitted from the sample, so actives are more common in it than they were. Entries with a potency or affinity are not part of this list. A number with no mark means an inactive call.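 Rule for the calls: active = compounds whose percent cytotoxicity in the single-dose primary screen, scaled between solvent and toxic-drug controls, exceeds 50; inactive = the rest.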

The experiment is described as follows: cytotoxicity in KRAS-transformed pancreatic duct cells, primary screen, cell-based, fluorescence, HTS (AID 431).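 Note: 0% = DMSO solvent wells and 100% = doxorubicin-treated wells.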 The following applies: HPDE-C7K KRASV12 cells, Alamar Blue viability, 48 h; at 10 µM; hits give high values.
Turning to `COc1cccc(NC2=NC3(CCCCC3)N=C(N)N2)c1`, the cytotoxicity is -1.1%.

In the case of `COc1ccc(OC)c(S(=O)(=O)Nc2cc(OC)c(Cl)cc2OC)c1`, the cytotoxicity was 6.9%.

Take `COc1cc(OC)cc(C(=O)NCc2n[nH]c(=S)n2-c2ccccc2)c1`: the cytotoxicity was -3.1%.

Regarding `COc1cccc(-c2nc(-c3ccc(NC(=O)c4cccnc4)cc3)no2)c1`, the cytotoxicity is 44.3%.

For `N#CC1=C(N)NC(SCC(=O)O)=C(C#N)C12CCCC2`, the cytotoxicity was -1.2%.

Take `COc1ccc(C(=O)c2ccc(N(C)C)cc2)c(OC)c1`: the cytotoxicity was 56.3% (active).

As to `O=S(=O)(Nc1cccc2ncccc12)c1cccs1`, the cytotoxicity was 25.3%.

As to `CCOC(=O)CC(=O)CSC1=C(C#N)C(c2ccccc2OC)CC(=O)N1` (stereo not drawn), the cytotoxicity was 70.2% (active).

As to `O=C(Nc1ccc(Nc2ccccc2)cc1)c1ccco1`, the cytotoxicity is 66.8% (active).

Turning to `CC(C)N(C(=O)CSc1nnnn1C1CCCC1)C(C)C`, the cytotoxicity was -9.6%.

For `CCN(CC)CCNC(=O)c1cc2c(=O)n(C)c3ccccc3c2n1C`, the cytotoxicity is -20%.

As for `Cc1ccc(C2c3c(-c4ccccc4O)n[nH]c3C(=O)N2Cc2ccncc2)cc1` (stereo not drawn), the cytotoxicity was 8.5%.

For `O=[n+]1cc(-c2ccc(F)cc2)n([O-])c2c1CCC2`, the cytotoxicity was -13.4%.

On to `Oc1ccc(Br)cc1-c1cc(-c2ccccc2F)[nH]n1`, for which the cytotoxicity was 18%.

Consider `COc1cccc(C2C=C(c3ccc(Br)s3)Nc3ncnn32)c1OC` (stereo not drawn), for which the cytotoxicity is -7.6%.

Consider `CCn1c2ccccc2c2cc(CN3CCN(C(=O)c4ccco4)CC3)ccc21`, for which the cytotoxicity is -16%.

In the case of `COc1cc2ccccc2cc1C(=O)Nc1ccc(N2CCN(C)CC2)cc1`, the cytotoxicity was 65.5% (active).

`CCOC(=O)C(C)Oc1cccc2c(=O)n(CC(=O)NCc3ccco3)ccc12` (stereo not drawn): the cytotoxicity was 61.1% (active).

`COCCCN1C(=O)c2[nH]nc(-c3ccccc3O)c2C1c1ccc(Cl)cc1` (stereo not drawn): the cytotoxicity was 62.9% (active).

In the case of `CCN=C1SC(CC(=O)Nc2sc3c(c2C#N)CCCC3)C(=O)N1CC` (stereo not drawn), the cytotoxicity is -3.9%.

For `COCCNC(=O)c1cc(-c2ccc(Cl)c(Cl)c2)on1`, the cytotoxicity is -9.5%.

`CCOC(=O)c1cccc(Nc2nc(C)cc(C)n2)c1`: the cytotoxicity is 0.1%.

With `CCOC(=O)c1ccc(NC(=O)CCc2nc(-c3ccccc3)no2)cc1`, the cytotoxicity is -8%.

For `Clc1ccccc1-c1nnc2sc(-c3ccncc3)nn12`, the cytotoxicity was 3.4%.

Take `CCc1nnc(NC(=O)OCc2ccccc2)s1`: the cytotoxicity is -11.2%.

On to `O=S(=O)(c1cccc2cccnc12)n1cnc2ccccc21`, for which the cytotoxicity was 6.3%.

In the case of `Cc1ccc(-n2nnc3c(SCC(=O)NCc4ccco4)ncnc32)cc1`, the cytotoxicity was 8.5%.

Turning to `CC(CC(=O)O)CC1=NS(=O)(=O)c2ccccc2N1` (stereo not drawn), the cytotoxicity was -8.6%.

Turning to `CCOC(=O)c1cnn2c(C)cc(-c3ccc(F)cc3)nc12`, the cytotoxicity was -18.9%.

Consider `COC(=O)C(C)NC(=O)C(C)NC(=O)OCc1ccccc1` (stereo not drawn), for which the cytotoxicity was 8%.

Turning to `OCc1nnn(-c2cccc(C(F)(F)F)c2)c1CO`, the cytotoxicity is -2.5%.

Regarding `COC(=O)c1ccc(C)c(NS(=O)(=O)c2ccc3c(c2)OCCO3)c1`, the cytotoxicity is 59.3% (active).

Consider `O=C(CCCCCn1c(SCc2ccncc2)nc2ccccc2c1=O)NCc1ccco1`, for which the cytotoxicity is 9.3%.

With `CCOc1ccc2nc(NCCO)[nH]c2c1`, the cytotoxicity was 4.8%.

Regarding `COc1ccc(-c2oc3ncn4nc(Cc5ccccc5)nc4c3c2-c2ccc(OC)cc2)cc1`, the cytotoxicity is 57% (active).

As to `Cc1ccc(C)c(NC(=O)c2nnn(Cc3ccccc3C)c2N)c1`, the cytotoxicity is -4.9%.

`CC(=O)OC[C@H]1O[C@@H](n2ncc(=O)[nH]c2=O)[C@H](OC(C)=O)[C@@H]1OC(C)=O`: the cytotoxicity is 54.7% (active).

As for `O=C(Cc1cn2ccsc2n1)NCc1ccccc1`, the cytotoxicity was -14.8%.

Consider `Cc1nc(NC2=NCN(Cc3cccnc3)CN2)nc2ccccc12`, for which the cytotoxicity is 6.2%.

On to `COc1ccc(C2C(C(=O)NCC3CCCO3)CCC(=O)N2c2ccc3c(c2)OCO3)cc1` (stereo not drawn), for which the cytotoxicity was -18.6%.

With `COc1ccc(-c2cc(C(F)(F)F)nc(N3CCCCC3)n2)cc1OC`, the cytotoxicity is -2.6%.

With `CCOC(=O)CC(=O)Nc1nc2ccccc2s1`, the cytotoxicity was -6.8%.

Turning to `C=CCn1cnc2c(c1=O)c1nc3ccccc3nc1n2/N=C/c1ccccn1`, the cytotoxicity was -21.9%.

For the compound `COc1ccc(CNc2ccc(-c3ccc(OC)cc3)nn2)cc1`, the cytotoxicity was 59.4% (active).

Take `COc1ccc(C(=O)c2ccc(N3CCOCC3)cc2)c(OC)c1`: the cytotoxicity is 4.5%.

In the case of `N#C/C(=C(\O)c1ccco1)c1ccccn1`, the cytotoxicity is -1.4%.

Take `O=C(Nc1ccc2c(c1)oc1ccccc12)c1cccnc1`: the cytotoxicity was 53.2% (active).

Consider `O=c1c2ccccc2nc(SCc2ccccc2)n1Cc1ccco1`, for which the cytotoxicity was -7%.

Consider `CCn1c(SCC(=O)Nc2nc(-c3ccc(C)cc3)cs2)nnc1-c1ccccc1O`, for which the cytotoxicity is 46.4%.

For the compound `CC(=O)Nc1cccc(OCC(O)Cn2cnc3ccccc32)c1` (stereo not drawn), the cytotoxicity is 3.6%.

As for `COc1cccc2[nH]c3c(N4CCN(Cc5ccc6c(c5)OCO6)CC4)ncnc3c12`, the cytotoxicity is 44.8%.

As to `CN(C)c1ccc(C(=O)c2ccc(N(C)C)c(N)c2)cc1N`, the cytotoxicity is 46%.

In the case of `COc1ccc(C2=NOC(CN3C(=O)c4ccccc4S3(=O)=O)C2)cc1` (stereo not drawn), the cytotoxicity was -0.1%.

As for `COc1cccc(NC(=O)Cn2nnc(-c3ccccc3N)n2)c1`, the cytotoxicity was 6.3%.

Regarding `Fc1ccc(CN2CCCCCCC2)c(F)c1`, the cytotoxicity is 4.9%.

In the case of `COC(=O)c1ccc2[nH]c(C)cc(=O)c2c1`, the cytotoxicity is -3.5%.

Turning to `CCCCOc1ccccc1NC(=O)Cn1c(-c2nonc2N)nc2ccccc21`, the cytotoxicity was 42.3%.

As for `CC1CCc2nn(CC(=O)NCCN3CCOCC3)cc2C1` (stereo not drawn), the cytotoxicity is -3.4%.

In the case of `Cc1nnc(C)n1/N=C/C=C/c1ccccc1`, the cytotoxicity is -40%.

For `FC(F)(F)c1ccc(N2CCN(c3ncnc4c3nnn4Cc3ccccc3)CC2)nc1`, the cytotoxicity is 55.5% (active).

For the compound `COc1ccccc1N1CCN(C(=O)C2CCN(S(=O)(=O)c3ccc(Cl)cc3)CC2)CC1`, the cytotoxicity is -11.9%.

`O=C(Nc1nnc(-c2cccs2)o1)c1cccc(Oc2ccccc2)c1`: the cytotoxicity was 35.3%.

Turning to `CC(=O)O[C@H]1C(=O)[C@]2(C)[C@H]([C@H](OC(=O)c3ccccc3)[C@]3(O)C[C@H](OC(=O)[C@H](O)[C@@H](NC(=O)c4ccccc4)c4ccccc4)C(C)=C1C3(C)C)[C@]1(OC(C)=O)CO[C@@H]1C[C@@H]2O`, the cytotoxicity is 67.2% (active).

For the compound `COc1ccc(-c2c(C)oc3c(CN4CCN(C)CC4)c(O)ccc3c2=O)cc1`, the cytotoxicity is -6.1%.

`O=C(Nc1ccncc1)c1ccccc1F`: the cytotoxicity was -14.5%.

Regarding `Cc1cc(Br)c(S(=O)(=O)NCCN2CCOCC2)cc1C`, the cytotoxicity is 8.4%.

With `CCc1[nH]nc2c1C(c1cccnc1)C(C#N)=C(N)O2` (stereo not drawn), the cytotoxicity was 5.8%.

Turning to `Nc1c(S(=O)(=O)c2cccs2)c2nc3ccccc3nc2n1/N=C/c1cccc(O)c1`, the cytotoxicity was 65.7% (active).

Turning to `FC(F)(F)c1cccc(CN2CCCCCC2)c1`, the cytotoxicity was -5.3%.

As for `COCCSc1ccccc1C(=O)Nc1cc(C)on1`, the cytotoxicity is 85.8% (active).

Regarding `CCOC(=O)C1CCN(C(=O)c2ccc(Cl)c(Cl)c2)CC1`, the cytotoxicity is -6.5%.

For `C=CCn1c(C)cc(C(=O)CSc2nnc(Cc3ccccc3)o2)c1C`, the cytotoxicity was -7.3%.

Turning to `Cc1ccc2[nH]c(=O)c(CN(Cc3ccccc3)Cc3nnnn3C3CCCC3)cc2c1`, the cytotoxicity is 47.8%.

With `O=S1(=O)Nc2c(ccc3cccnc23)-c2ccccc21`, the cytotoxicity was 86% (active).

Regarding `COc1ccc2c(c1)CC(C1(O)C(=O)Nc3ccccc31)C2=O` (stereo not drawn), the cytotoxicity is -10.5%.

For `CCN(CC)C(=O)Oc1ccc2c(=O)c(-c3ccc(OC)cc3)c(C)oc2c1`, the cytotoxicity was 4.7%.

Consider `O=C(NCc1ccccn1)C1CCCN(S(=O)(=O)c2ccc(Br)cc2)C1` (stereo not drawn), for which the cytotoxicity is -8.1%.

As for `COc1ccc(-c2nnc(NC(=O)c3ccc(S(=O)(=O)N4COCC4(C)C)cc3)o2)cc1`, the cytotoxicity is 14.3%.

`Clc1ccc(-n2nnnc2Sc2ncnc3sccc23)cc1`: the cytotoxicity was -6.3%.

Turning to `Cn1cccc1C(C(=O)NC1CCCCC1)N(C(=O)Cc1cccs1)C1CC1` (stereo not drawn), the cytotoxicity is -22.4%.

With `CC1CCCCC1NC(=O)Cn1[nH]c(=O)c2ccccc2c1=O` (stereo not drawn), the cytotoxicity was 0.5%.

As to `CCCCCC(=O)Nc1cccc(-c2nc3ncccc3o2)c1`, the cytotoxicity is -7%.

Regarding `CCOC(=O)NC(Nc1ncccn1)(C(F)(F)F)C(F)(F)F`, the cytotoxicity was -17.3%.

For `Cc1nc(N2CCc3ccccc3C2)[nH]c(=O)c1CCC(C)C`, the cytotoxicity was 8.4%.

Consider `COCCn1c(=N)c(C(=O)NCCc2ccccc2)cc2c(=O)n3cccc(C)c3nc21`, for which the cytotoxicity was -1.7%.

For the compound `COc1ccc(-c2ccc(SCC(=O)N3CCOCC3)nn2)cc1`, the cytotoxicity is -3.5%.

For `CCCc1nc(N2CCOCC2)c(C#N)c2c1CCCC2`, the cytotoxicity is -0.6%.

Consider `Cc1nc(SCC(=O)N2CCCc3ccccc32)c2oc3ccccc3c2n1`, for which the cytotoxicity is -19.9%.

As to `Cc1cnc(NC(=O)CSc2ncc(-c3ccccc3)n2Cc2ccco2)s1`, the cytotoxicity is -4.7%.

Turning to `Cc1n[nH]c(C)c1C(=O)CC1(O)C(=O)N(CCc2ccccc2)c2ccc(Cl)cc21` (stereo not drawn), the cytotoxicity was 16.8%.

For the compound `CCCc1cc(-c2[nH]ncc2-c2ccc(C(=O)OCC)o2)c(O)cc1O`, the cytotoxicity was 30.9%.

For the compound `CCOc1ccc(C2CC(c3ccc(F)cc3)n3ncnc3N2)cc1` (stereo not drawn), the cytotoxicity was 3.1%.

Take `O=C(NC1CCCCCCC1)c1c(O)c2ccccc2[nH]c1=O`: the cytotoxicity was -19.1%.

Turning to `COc1ccc(/C(O)=C2/C(=O)C(=O)N(CCCC(=O)O)C2c2ccc(OC)c(OC)c2)cc1` (stereo not drawn), the cytotoxicity is -0.6%.

`CCCCn1c(=O)cc(O)c2ccccc21`: the cytotoxicity was -12.7%.

For `N#CC(C(=O)OC1CCCCC1)c1nc2ccccc2nc1N1CCCCC1` (stereo not drawn), the cytotoxicity is 5.4%.

With `Cc1nn(Cc2ccc(Cl)cc2Cl)c(C)c1NC(=O)c1nc2n(n1)C(C(F)F)CC(C)N2` (stereo not drawn), the cytotoxicity was 9.5%.

With `Cc1cccc(Nc2nc(NCc3ccco3)nc(N3CCOCC3)n2)c1`, the cytotoxicity is 63.9% (active).
